# Screen size: about 340,000 compounds; about 2,300 (0.68%) were called active. Shown is part of a subset that was picked to be rich in actives. A number with no mark means an inactive call. Cut-off read from the data, not from the text of the source: active = growth rescue above about 28% (passing the limit was not always enough); inconclusive = no clear call, values can overlap the other calls.
# Assay: rescue of yeast from PfHsp40 toxicity, primary screen, S. cerevisiae, ATP luminescence (AID 504582);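 note: yeast W303a lacking pdr1 and pdr3 grown in galactose medium; growth measured after three days at 30 °C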
# Conditions: S. cerevisiae expressing PfHsp40, growth rescue, at 12.5 µM, stronger effect = higher value
row,Structure (SMILES),growth rescue
1,COc1ccc(CNC(=O)COC(=O)C2=Cc3ccccc3OC2)cc1,0.075%
2,COc1ccc(NS(=O)(=O)c2cc(NC(=O)c3ccc(S(=O)(=O)N(C)C)cc3)ccc2N2CCOCC2)cc1,0.23%
3,CC(Oc1ccc2ccccc2c1)C(=O)NNC(=S)NC(=O)c1ccco1 (configuration not stated),58.8% (active)
4,Cc1cccc(C)c1NC(=O)CCCSc1nnc(-c2ccco2)n1-c1ccccc1,0.934%
5,Cc1ccc(Cc2cncc(O)c2)cc1S(=O)(=O)O,-2.67%
6,CCCc1nc(SCC(=O)Nc2ccc(S(=O)(=O)N(C)C)cc2)c2ccccc2n1,56.5% (active)
7,COC(=O)c1cccc([N+](=O)[O-])c1CS(=O)(=O)c1ccc(C)cc1,-1.34%
8,COc1cccc(-n2c(=S)sc3c(=O)n(-c4ccccc4C)c(SCC(=O)O)nc32)c1,-1.96%
9,NC(=O)Cn1nc([N+](=O)[O-])nc1Oc1ccc(Br)cc1,1.81%
10,Cc1ccc(-c2nn(-c3ccccc3)cc2C(=O)NC2CCC(O)CC2)cc1 (configuration not stated),-0.972%
11,Cn1nccc1C(=O)N1CCCC(C(=O)c2ccc(Oc3ccccc3)cc2)C1 (configuration not stated),1.09%
12,CCN(CC(=O)Nc1c(F)cccc1F)C(=O)CN1c2cccc3cccc(c23)S1(=O)=O,0.416%
13,O=C(NCCCN1CCOCC1)c1cc(-c2cccc(O)c2)on1,44.1% (active)
14,Cc1ccc(C(=O)OC2CCCN(C)C2)cc1 (configuration not stated),-1.37%
15,CC1=CC(C)(C)N(C(=O)CSc2nccn2C)c2cc(C)ccc21,-0.0285%
16,CSCCC(NC(=O)COc1ccccc1)C(=O)OCCOc1ccc(Br)cc1 (configuration not stated),-0.924%
17,Cc1ccc(NN=Nc2nc3c([nH]2)c(=O)n(C)c(=O)n3C)cc1,-0.566%
18,COC(=O)C1=NNC2(c3ccc(C)cc3)C(=O)N(c3cccc(C)c3C)C(=O)C12 (configuration not stated),-0.596%
19,Nc1cc(N)nc(SCc2ccc(Cl)cc2)n1,0.722%
20,c1ccc(C(=NNc2nc3ccccc3s2)c2ccccn2)cc1,223% (active)
21,Cn1c(CCC(=O)OCC(=O)NCc2ccccc2Cl)nc(=O)c2ccccc21,1.08%
22,CCCCn1c(SCC(=O)N2CCOCC2)nc2c1c(=O)n(C)c(=O)n2C,-0.611%
23,Cc1cccc(-c2nc(Nc3ccc(O)cc3)c3ccccc3n2)c1,101% (active)
24,CC(=O)NNc1cc(=O)c2c(=O)n(C)c(=O)n(C)c2[nH]1,-1.81%
25,CCN(CC)C(=O)C1CCC(C)(C(=O)O)C1(C)C (configuration not stated),1.46%

row,Structure (SMILES),growth rescue
1,CC(C)(C)OC(=O)C[C@@H]1C/C=C\C[C@@H](CC(=O)N[C@H](CO)Cc2ccccc2)C(=O)NCCOC1=O,-0.196%
2,CC(C)CNC(=O)COC(=O)/C=C/c1ccccc1[N+](=O)[O-],-0.287%
3,OC(COc1ccc(F)cc1Cl)CN1CCc2ccccc2C1 (configuration not stated),0.0845%
4,Cc1cccc(N2CCN(C(=O)CN(C)S(=O)(=O)c3ccc4c(c3)CCC(=O)N4)CC2)c1C,-1.62%
5,O=c1ccc2cc(S(=O)(=O)NCCCc3ccccc3)ccc2[nH]1,30.5% (active)
6,CCc1ccc(C(=O)NNC(=O)C2CCN(c3ncnc4sc(C)c(C)c34)CC2)cc1,4.88%
7,Cc1c(C(=O)N2CCCC2)c(S(=O)(=O)NCC(C)c2ccccc2)c(C)n1C (configuration not stated),-0.332%
8,O=C(COc1ccccc1[N+](=O)[O-])N/N=C/c1ccc[nH]1,-1%
9,O=[N+]([O-])c1ccc(N2CCN(S(=O)(=O)c3ccccc3)CC2)cc1N1CCc2ccccc2C1,-0.201%
10,CCN(CC)c1ccc(/C=N/NC(=O)c2cnccn2)c(O)c1,77.4% (active)
11,C#CCOCCOCCOCCNc1nc(N2CCN(C(=O)CCCCCCCCCCNC(=O)[C@H]([C@@H](C)CC)n3cc(CCCCN=C(N)N)nn3)CC2)nc(N2CCN(C(=O)CCCCCCCCCCNC(=O)[C@H](CO)n3cc(CCCSC)nn3)CC2)n1,29.5% (active)
12,Nc1cc(N)nc(SCC(=O)Nc2cccc(S(=O)(=O)N3CCCCC3)c2)n1,0.009%
13,CC(C)Cn1c(SCC(=O)Nc2ccc(Cl)cc2F)nc(O)cc1=O,1.12%
14,Cc1nn(C)cc1C(=O)Nc1ccccc1Br,0.045%
15,Cc1nn(Cc2ccc(Cl)cc2)c(Cl)c1/C=N/NC(=O)CNc1ccccc1F,-0.219%
16,C[C@H](NC(=O)c1ccccc1Cl)C(=O)OCCOc1cccc(Cl)c1,4.16%
17,Cc1cc(C(=O)CCC(=O)NNC(=O)c2ccccc2O)c(C)s1,-0.863%
18,O=C(O)c1cc2ccccc2c(=O)s1,-1.29%
19,Cc1cccnc1NC(=O)Cn1c(=O)oc2ccccc21,0.888%
20,O=C1CC(=O)Nc2cc(S(=O)(=O)N3CCN(c4cccc(C(F)(F)F)c4)CC3)ccc2N1,-1.27%
21,COC(=O)C1CCCCN1C(=O)c1ccc(OC2CCN(C(C)=O)CC2)c(OC)c1 (configuration not stated),1.77%
22,CC(=O)Nc1nc(N(C)C)nc(N(C)C)n1,1.85%
23,COc1ccc(C(CNC(=O)c2ccc(S(=O)(=O)Nc3ccccc3F)cc2)N(C)C)cc1 (configuration not stated),33.3% (active)
24,COc1cc2c(cc1OC)C(C)N(S(=O)(=O)c1cnc(Cl)c(Cl)c1)CC2 (configuration not stated),1.43%
25,CCn1c(SC)nc(O)c(C(c2ccc(OC)c(O)c2)c2c(O)nc(SC)n(CC)c2=O)c1=O,-0.176%

row,Structure (SMILES),growth rescue
1,COc1ccc(C2N=C(N)N=C(N)N2c2ccccc2)cc1OC (configuration not stated),0.038%
2,Cc1ccc(NC(=O)CN(C)C(=O)COC(=O)C(C)(C)Oc2ccc(Cl)cc2)cc1,-0.952%
3,Nc1[nH]c(=S)nc2nc(-c3ccccc3)c(-c3ccccc3)nc12,38.7% (active)
4,O=C(NC(=S)Nc1cccc(-c2ccc(CO)o2)c1)c1cccs1,5.49%
5,COc1ccccc1OCC(=O)Nc1c2c(nn1-c1ccc(F)cc1)CS(=O)(=O)C2,3.47%
6,Cc1ccc2c(c1)C(c1ccccc1)N(C(=O)c1ccc(S(=O)(=O)N3CCOCC3)cc1)CC(=O)N2 (configuration not stated),72.7% (active)
7,CC(=O)c1cccc(-c2ccc(CN3C(CC(C)C)C(=O)N(Cc4cn(CC5CCCCC5)nn4)CCS3(=O)=O)cc2)c1 (configuration not stated),0.3%
8,COCCCNC(=S)N1CCCC(c2nc3cc(C)c(C)cc3[nH]2)C1 (configuration not stated),-0.694%
9,Cc1c(C(=O)NCCN2C(=O)S/C(=C\c3cccs3)C2=O)cccc1[N+](=O)[O-],0.66%
10,COc1cc(C)cc(CN2CCC(Cc3ccccc3)CC2)c1O,0.509%
11,COc1cccc(Oc2ccc(N)cc2)c1,1.74%
12,CCCC(C)C(=O)OCC(=O)Nc1c(Br)cc(C)cc1Br (configuration not stated),1.14%
13,O=C1C(C=NCC2CCCO2)=C(O)c2ccccc21 (configuration not stated),0.444%
14,Cc1c(NC(=O)CSc2cccc3cccnc23)c(=O)n(-c2ccccc2)n1C,5.35%
15,CC(C)C[C@@H](COc1ccccc1)N1CCN(CC(C)C)CCC1=O,0.09%
16,COc1cc(/C=N/O)cc(Br)c1OCc1cccc(Cl)c1,157% (active)
17,CCN(C(=O)C1CCCN(c2nc(-c3ccc(OC)cc3)no2)C1)c1ccc(OC)cc1 (configuration not stated),61.7% (active)
18,CC(=O)N(OCc1ccc(OC(C)C)c(Cl)c1)C(C)=O,-0.894%
19,CC/C(=N\NC(=O)c1ccccc1Cl)c1ccc(Br)s1,-0.619%
20,COc1ccc(C(=O)Nc2ccccc2C(=O)N/N=C/c2ccc(O)c(OC)c2)cc1,40.9% (active)
21,CCOc1ccccc1Oc1cn[nH]c1-c1ccc(OC)cc1O,125% (active)
22,Cc1nn(Cc2ccccc2Cl)c(C)c1NC(=O)Cn1nc([N+](=O)[O-])c(Cl)c1C,-0.0385%
23,COc1ccc(-c2cc(=O)oc3cc(OC(C)C(=O)Nc4ccc(CN5CCOCC5)cc4)ccc23)cc1 (configuration not stated),0.401%
24,CC(C)C[C@@H](N)c1nnc(SCC(=O)c2ccc(Cl)cc2)o1,-0.522%
25,CSCCC(NC(=O)COc1ccccc1)C(=O)N1CCN(c2cccc(C(F)(F)F)c2)CC1 (configuration not stated),197% (active)

row,Structure (SMILES),growth rescue
1,CCOC(=O)CSc1nnc(CNC(=O)c2cccs2)n1-c1ccccc1,-0.612%
2,COCCNc1nc(-n2nc(C)cc2C)nc2sc3c(c12)CCCC3,111% (active)
3,COc1ccc(-c2nc3n(c(=O)c2C#N)CCS3)c(OC)c1,-0.93%
4,Nc1cccnc1Sc1ccccc1,-0.346%
5,COc1ccc2c(c1)C=CC1(O2)N(CCO)c2ccccc2C1(C)C (configuration not stated),-0.159%
6,COc1ccc(OC(C)C(=O)Nc2cccnc2)cc1 (configuration not stated),-0.665%
7,O=S(=O)(NC1CCCCC1N1CCCCC1)c1ccc(Cl)cc1 (configuration not stated),1.55%
8,CC(C)NC(=O)N1CCN(c2ccncc2S(=O)(=O)N2CCCCC2)CC1,-0.643%
9,Cc1ccccc1OCC(=O)Nc1ccc(N2CCN(C(=O)C(C)C)CC2)c(Cl)c1,48.8% (active)
10,Cc1cccc(OCC(O)CN2CCN(S(=O)(=O)c3ccc(C)cc3C)CC2)c1 (configuration not stated),0.709%
11,O=c1[nH]c2cccnc2n(CCNc2ncc(C(F)(F)F)cc2Cl)c1=O,-1.76%
12,O=C(CSc1ccccn1)N1CCN(S(=O)(=O)c2ccc(Cl)cc2)CC1,-0.63%
13,COc1cccc(NC(=O)C2CCCN2C(=O)OCc2ccccc2)c1 (configuration not stated),0.607%
14,COCCCNS(=O)(=O)c1cccc(S(=O)(=O)c2cccc(S(=O)(=O)NCCCOC)c2)c1,-1.18%
15,COc1ccc(C2Nc3ccccc3C(=O)N2c2ccc(Cl)cc2)cc1Cn1cc([N+](=O)[O-])cn1 (configuration not stated),0.089%
16,C#CCOCCOCCOCCNc1nc(N2CCN(C(=O)[C@H](C(C)C)n3cc(CCO)nn3)CC2)nc(N2CCN(C(=O)[C@H](C(C)C)n3cc(CCO)nn3)CC2)n1,-2.28%
17,COc1ccc(CCNC(=O)COC(=O)c2cnc(Cl)c(Cl)c2)cc1,-2.56%
18,CCCc1nc2sc3c(c2c(=O)n1NC(=O)CCCl)CCCC3,-0.355%
19,O=[N+]([O-])/C=C1\CCCCCN1,0.302%
20,CCC(C(=O)OC)n1cnc2scc(-c3ccc(C)cc3)c2c1=O (configuration not stated),49.2% (active)
21,CC1(C)C=Cc2c(ccc3c2OC[C@@H](c2ccc(O)cc2O)C3)O1,232% (active)
22,O=C(Nc1ccc2ccccc2c1)/C(=C\c1ccc2c(c1)OCO2)NC(=O)c1ccco1,0.409%
